The target in test [1] is Nicotinamide N-methyltransferase (Homo sapiens) (UniProt P40261). Kind of test: Confirmatory Screen for Target Class Profiling of Small Molecule Inhibitors of Methyltransferases (AID 1745852). Conditions: MTase-Glo luminescence, SAH detection, recombinant enzyme; measured here: NNMT max response; stronger effect = lower value.
Test [2] concerns the target Phenylethanolamine N-methyltransferase (Homo sapiens) (UniProt P11086). The description is as above. The note with it: MTase-Glo luminescence, SAH detection, recombinant enzyme; measured here: PNMT max response; stronger effect = lower value.
A short description of test [3]: NCATS anti-infectives library activity on the primary C. elegans qHTS viability assay (AID 1745855; calls by dose curve; also: potency is read from the fitted curve at half-maximal effect). The note with it: C. elegans worm area imaging, day 7; series mostly up to 41.8 µM. Put shortly: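 Titration-based screen in worms: eggs hatched overnight in M9, L1 larvae fed TOP10 capsules in S medium with compound, incubated 21 °C for 7 days; fluorescent objects gated by size and intensity at days 0, 3 and 7.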
A general note: qHTS replaces the single test concentration by a dilution series.

A short description of test [4]: NCATS anti-infectives library activity on HEK293 viability as a counter-qHTS vs the C. elegans viability qHTS (AID 1745854). Also: % is scaled to controls: 0 for no effect and ±100 for the full control effect. Conditions: HEK293 viability counter-screen; series mostly up to 41.8 µM. The gist of the method: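 CellTiter-Glo luminescence, read on a CCD imager, scored viability of HEK293 cells after 24 hr compound exposure at 37C. Library tested in several concentrations, 1:5 steps, up to 41.7 uM; digitonin served as control.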

Test [5] can be described thus: HepG2 viability counterscreen (readout 2: ATP content) against the NCATS DSHEA and TCM libraries (AID 1794840). Also: 0% is about no effect. Conditions: ATP content luminescence; series mostly up to 27.3 µM. The gist of the method: (§1)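 1,000 HepG2 cells/well, 4 h attach; compounds ~24 h, 37C/5% CO2. Readout 1: GF-AFC 25 uM final, 30 min, fluorescence 380/510 nm. Readout 2: CellTiter-Glo, 30 min RT, luminescence.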

Test [6] is described as follows: HepG2 viability counterscreen (readout 1: protease activity) against the NCATS DSHEA and TCM libraries (AID 1794841).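 Also: cells exposed to compounds for about 24 h before the protease read; 0% is about no effect.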 The note with it: qHTS concentration series; series mostly up to 27.3 µM. The gist of the method:
as §1

The target of test [7] is Nuclear receptor subfamily 1 group I member 3 (Homo sapiens) (UniProt Q14994). Nature of the test: Primary qHTS for antagonist of constitutive androstane receptor (CAR) against the NCATS DSHEA and TCM libraries (AID 1794836).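 Also: HepG2 cells stably expressing hCAR with CYP2B6 luciferase reporter stimulated by CITCO.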 Conditions: CAR reporter cell assay, antagonist mode, luciferase; series mostly up to 40 µM. An excerpt:
Assay Development and Screening Technology Laboratory (ADST)
National Center for Advancing Translational Sciences (NCATS), Rockville, MD
National Institute of Health (NIH), Bethesda, Maryland
Dietary Supplements and Natural Products have minor oversight of their safety and efficacy. We assembled a collection of Dietary Supplements and Natural Products (DSNP) as well as Traditional Chinese Medicinal (TCM) Plant extracts, which were screened against an in vitro panel of assays, including a liver cytochrome p450 enzyme panel, CAR/PXR signaling pathways, and P-gp transporter assays, to assess their activity. This pipeline facilitated the interrogation of Natural Product-Drug Interaction (NaPDI) through prominent metabolizing pathways. In addition, we compared the activity profiles of the DSNP/TCM substances with those of an approved drug collection. […] Overall, we highlight four significant bioactivity profiles (measured by p-values) as examples of this prediction. […]
8; Detector 1; Fluorescence intensity; ViewLux plate reader (excitation 405 nm, emission 540 nm). […]
11; Detector 2; Luminescence intensity; ViewLux. […]
8. Fluorescence intensity (Ex/Em = 405 nm/540 nm) is obtained using the ViewLux plate reader to determine cell viability. […]
10. Luminescence intensity is read using the ViewLux detector.

A short description of test [8]: Viability counterscreen for antagonist of constitutive androstane receptor (CAR) against the NCATS DSHEA and TCM libraries (AID 1794837).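 Also: compound exposure lasted 24 h before viability reading; 0% is about no effect.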 Conditions: CAR reporter cell line viability counterscreen, qHTS; series mostly up to 40 µM. Put shortly: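 Cell viability, CellTiter-Fluor, Ex/Em 405/540 nm, 1 h at 37C. HepG2-CYP2B6-hCAR, 2,500 cells/well; cpds + CITCO 48 uM final (antagonist mode), 24 h, 37C/5% CO2.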

Test [9] is described as follows: Viability counterscreen for agonist of constitutive androstane receptor (CAR) against the NCATS DSHEA and TCM libraries (AID 1794838). Also: 0% is about no effect. Conditions: HepG2 cell viability counterscreen, CAR agonist assay; series mostly up to 40 µM. The gist of the method: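 Viability by CellTiter-Fluor fluorescence, 405/540 nm, after 1 h at 37C. HepG2-CYP2B6-hCAR cells were exposed 24 h to test substances in presence of 0.75 uM PK11195 (final).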
For orientation: The purpose of a counterscreen is to sort out artefacts and off-target activity.

The target in test [10] is Nuclear receptor subfamily 1 group I member 3 (Homo sapiens) (UniProt Q14994). Nature of the test: Primary qHTS for agonist of constitutive androstane receptor (CAR) against the NCATS DSHEA and TCM libraries (AID 1794839).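 Also: HepG2 cells expressing human CAR with a CYP2B6 reporter plus PK11195 antagonist; 0% is about no effect.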 The note with it: CAR agonist reporter cells, qHTS luminescence; series mostly up to 40 µM. Put shortly: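 Luminescence from ONE-Glo luciferase was the agonist read-out in HepG2-CYP2B6-hCAR cells exposed 24 h to test substances. Wells also held the CAR antagonist PK11195 at 0.75 µM final. Viability was by CellTiter-Fluor fluorescence.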

Records with an inconclusive call do not appear. Calls of active or inactive are those of the source. Unless noted, calls follow the shape of the dose curve; as a rule, active = well fitted curve in the direction sought with a large enough effect; inconclusive = small, poorly fitted or top-dose-only effect, or another doubt; inactive = no such curve, though single readings can be large; an effect the other way counts as inactive or inconclusive.

This passage reports activity, Potency and outcome results from PubChem BioAssay (NCATS).

Chain of Nuclear receptor subfamily 1 group I member 3 (Homo sapiens) (Q14994 whole entry, looked up): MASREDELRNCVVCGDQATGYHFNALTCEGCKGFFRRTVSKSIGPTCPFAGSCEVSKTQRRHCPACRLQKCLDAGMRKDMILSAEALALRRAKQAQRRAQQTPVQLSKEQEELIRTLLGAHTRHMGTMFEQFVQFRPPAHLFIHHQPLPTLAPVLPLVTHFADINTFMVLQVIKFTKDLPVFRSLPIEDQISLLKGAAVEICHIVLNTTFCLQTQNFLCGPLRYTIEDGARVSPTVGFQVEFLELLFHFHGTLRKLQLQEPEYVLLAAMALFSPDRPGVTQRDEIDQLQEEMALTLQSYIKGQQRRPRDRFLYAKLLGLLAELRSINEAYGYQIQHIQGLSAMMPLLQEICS
Chain of Nicotinamide N-methyltransferase (Homo sapiens) (P40261 whole entry, looked up): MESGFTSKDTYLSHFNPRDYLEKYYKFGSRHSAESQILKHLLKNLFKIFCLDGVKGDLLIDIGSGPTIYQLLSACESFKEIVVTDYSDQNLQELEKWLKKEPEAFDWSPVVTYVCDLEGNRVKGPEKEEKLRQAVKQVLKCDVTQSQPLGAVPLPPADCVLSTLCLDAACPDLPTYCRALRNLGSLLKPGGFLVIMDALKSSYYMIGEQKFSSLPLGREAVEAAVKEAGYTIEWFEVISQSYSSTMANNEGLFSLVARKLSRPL
Chain of Phenylethanolamine N-methyltransferase (Homo sapiens) (P11086 whole entry, looked up): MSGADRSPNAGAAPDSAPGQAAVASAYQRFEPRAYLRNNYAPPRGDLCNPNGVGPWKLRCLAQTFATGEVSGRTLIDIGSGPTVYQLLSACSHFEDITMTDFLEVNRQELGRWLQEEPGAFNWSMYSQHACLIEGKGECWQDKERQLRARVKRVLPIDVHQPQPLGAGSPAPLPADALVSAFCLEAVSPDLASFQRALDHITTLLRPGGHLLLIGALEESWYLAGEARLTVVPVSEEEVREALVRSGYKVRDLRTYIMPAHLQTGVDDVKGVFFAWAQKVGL

Take `CC(C)(C)c1cc(C=C(C#N)C#N)cc(C(C)(C)C)c1O`: the activity is -20.4% in test [1] and -25.9% in test [2]. For the same compound, the Potency in test [3] was 0.29 µM (active).

For the compound `CCCN1CCc2cccc3c2[C@H]1Cc1ccc(O)c(O)c1-3`, the activity is -3.62% in test [1] and 6.46% in test [2].

As for `C1=C2CCCN[C@H]2[C@@H]2C[C@H]1[C@H]1CCCCN1C2`, the outcome in test [4] is “inactive”.

On to `NCC(O)c1cc(O)c(O)cc1F` (stereo not drawn), for which the activity in test [1] was -1.34%; in [2], 31.6%.

Consider `O=C(O)c1ccnc2cc(C(OCCN3CCCCC3)c3ccccc3Cl)[nH]c12` (stereo not drawn), for which the outcome in test [4] is “inactive”. For the same compound, the Potency entry in test [3] was “inactive”.

Consider `CN1CCCC1CCOC(c1cc2nccc(C(=O)O)c2[nH]1)c1ccccc1Cl` (stereo not drawn), for which the outcome in test [4] is “inactive”.

For the compound `O=Cc1ccco1`, the outcome in [5] and in [6] was “inactive” each time.

As to `C[C@]12Cc3cn4c(nc3C=C1CCC1C2CC[C@@]2(C)[C@H]1CC[C@@]2(O)C#N)nc1ccccc14` (stereo partly drawn), the activity in test [1] was -35.3%; in test [2] it was -11.6%.

For `CN1CCc2cc(O)cc3c2[C@H]1Cc1ccc(O)c(O)c1-3`, the activity in test [1] was -4.5%; in test [2], -1.47%.

Turning to `CCn1cnc2c(Nc3cccc(Cl)c3)nc(N[C@@H]3CCCC[C@@H]3N)nc21`, the activity in test [1] is -17.5%; in test [2], 1.09%.

Take `CN1CC[C@@]2(C)c3cc(O)ccc3N(C)C12` (stereo partly drawn): the activity in test [1] was -23.6%; in [2], -16.3%.

Turning to `C[C@@H]1[C@@H]2Cc3ccc(O)cc3[C@@]1(C)CCN2CC1CC1`, the activity in test [1] was -1.08%; in test [2], 4.55%.

Consider `CNC(C)C(O)c1ccc(O)cc1` (stereo not drawn), for which the outcome in test [7], in test [8], in test [9], in test [10], in [5] and in test [6] was “inactive” in each case.

Consider `CCCN1CCc2cc(O)cc3c2[C@H]1Cc1ccc(O)c(O)c1-3`, for which the activity in [1] was -21.6%; in test [2], 0.0057%.

In the case of `COc1ccc2[nH]c3c(c2c1)CCNC3`, the figures for the activity in test [1] and in [2] were -13.7% and -2.07%, respectively.

As for `c1ccc2cc(CC3=NCCN3)ccc2c1`, the activity worked out at 0.294% in test [1] and 4.14% in [2].

With `CNc1ccc2oc(C[C@H]3O[C@@]4(CC[C@H]3C)O[C@H]([C@H](C)C(=O)c3ccc[nH]3)[C@H](C)C[C@H]4C)nc2c1C(=O)O`, the activity in test [1] is -35.2%; in test [2], -4.07%.

Regarding `COC1=CC(=O)O[C@@H](/C=C/c2ccccc2)C1`, the outcome in [5] and in test [6] was “inactive” in each case.

For `NCCc1ccc(S(=O)(=O)F)cc1`, in test [4], the outcome is “inactive”.

In the case of `CCCN1CCC[C@@H](c2cccc(O)c2)C1`, the activity in [1] was 0.9%; in test [2], 6.74%.

As for `N#C/C(=C/c1ccc(O)c(O)c1)C(N)=S`, the activity in [1] is -5.97%; in test [2], 1.47%.

Take `CN1CCC[C@@H]1Cc1c[nH]c2ccc(Nc3ncccc3[N+](=O)[O-])cc12`: the activity was -4.11% in [1] and 3.35% in test [2].

With `CN(N=O)c1cc(O)ccc1O`, the activity in [1] is -67.2%; in test [2], -42.7%.

On to `O=c1c2ccccc2[se]n1-c1ccccc1`, for which the Potency in test [3] is 18.3 µM (active).

Regarding `CCCN(CCC)CCc1ccc(O)c(O)c1`, the activity in test [1] was -2.74%; in [2], -0.0665%.

In the case of `CC(N)c1cccc(Cl)c1Cl` (stereo not drawn), the activity was -1.94% in test [1] and -98.4% in test [2].

`CN(N=O)c1ccc(O)c(O)c1`: the activity was -14.9% in test [1] and -27.8% in test [2].

Consider `COc1cc(C(=O)O[C@H]2[C@@H]3C=CO[C@@H](O[C@@H]4O[C@H](CO)[C@@H](O)[C@H](O)[C@H]4O)[C@@H]3[C@@]3(CO)O[C@@H]23)ccc1O`, for which the activity in test [1] was -4.95%; in test [2], -3.91%. Moreover, the outcome in test [4] was “inactive”.

Consider `CCCN1CC[C@@H]2c3cc(O)ccc3CC[C@@H]21`, for which the activity is -3.17% in test [1] and -0.789% in test [2].

As for `CCCCCOc1cc2c(cc1-c1cc(/C=C/C(=O)O)ccc1O)C(C)(C)CCC2(C)C`, the activity in [1] was -28.2%; in test [2], 0.0952%.

`Cc1sc2ccccc2c1CC1=NCCN1`: the activity is -6.99% in test [1] and -30.1% in test [2].

Turning to `NC(=O)CI`, the activity is -21.3% in [1] and -8.06% in test [2].

`O=C/C=C/c1ccccc1`: the outcome in test [7], in test [8], in test [9], in test [10], in test [5] and in test [6] was “inactive” in each case.

In the case of `Cc1cc(C(=O)CN2CCCC2)c(C)n1-c1ccc(F)cc1`, the outcome in test [4] was “inactive”.
